# Measured values published in paper PMC11062922 (Nature Chemical Biology, 2023).
# Legend:
# Design in all cases: species or system human, MV4-11 + K-562 + COLO205 + SK-N-BE2 + OVCAR-8
# [1] = tested on: FLT3; details: compound concentrations: 100 nM and 1000 nM (sheet 'Samples')
# [2] = tested on: JAK1(JH2domain-pseudokinase); details: compound concentrations: 100 nM and 1000 nM (sheet 'Samples')
# [3] = tested on: MLK1; details: compound concentrations: 100 nM and 1000 nM (sheet 'Samples')
# [4] = tested on: NEK6; details: compound concentrations: 100 nM and 1000 nM (sheet 'Samples')
# [5] = tested on: RSK1(Kin.Dom.1-N-terminal); details: compound concentrations: 100 nM and 1000 nM (sheet 'Samples')
# [6] = tested on: ACVRL1; details: read-out: apparent Kd; compound concentrations: 100 nM and 1000 nM (sheet 'Samples'), CATDS: 0.20940846784164599; n = 1
# [7] = tested on: SNRNP200; details: read-out: apparent Kd; compound concentrations: 100 nM and 1000 nM (sheet 'Samples'), CATDS: 1.8625825044313801E-2; n = 1
# [8] = tested on: SMG1; details: read-out: apparent Kd; compound concentrations:100 nM and 1000 nM (sheet 'Samples'); n = 1
# [9] = tested on: ACLY; details: read-out: apparent Kd; compound concentrations: 100 nM and 1000 nM (sheet 'Samples'), CATDS: 2.7002269039485799E-2; n = 1
# [10] = tested on: GARS; details: read-out: apparent Kd; compound concentrations: 100 nM and 1000 nM (sheet 'Samples'), CATDS: 2.4594129373340799E-2; n = 1
# [11] = tested on: PFKP; details: read-out: apparent Kd; compound concentrations: 100 nM and 1000 nM (sheet 'Samples'), CATDS: 2.5253779658022699E-2; n = 1
# [12] = tested on: TTN; details: read-out: apparent Kd; compound concentrations: 100 nM and 1000 nM (sheet 'Samples'), CATDS: 1.2755516587496201E-2; n = 1
# [13] = tested on: AGPS; details: read-out: apparent Kd; compound concentrations: 100 nM and 1000 nM (sheet 'Samples'), CATDS: 9.2169061942303496E-2; n = 1
# [14] = tested on: CLK3; details: read-out: apparent Kd; compound concentrations: 100 nM and 1000 nM (sheet 'Samples'), CATDS: 3.87460825135853E-2; n = 1
# [15] = tested on: FN3KRP; details: read-out: apparent Kd; compound concentrations: 100 nM and 1000 nM (sheet 'Samples'), CATDS: 2.5837856545343801E-2; n = 1
# [16] = tested on: MAP4K4; details: read-out: apparent Kd; compound concentrations: 100 nM and 1000 nM (sheet 'Samples'), CATDS: 1.6227318274317299E-2; n = 1
# [17] = tested on: GSPT1;GSPT2; details: read-out: apparent Kd; compound concentrations: 100 nM and 1000 nM (sheet 'Samples'), CATDS: 3.5728111751545999E-2; n = 1
# [18] = tested on: SLC25A6;SLC25A4; details: read-out: apparent Kd; compound concentrations: 100 nM and 1000 nM (sheet 'Samples'), CATDS: 2.6658773348472799E-2; n = 1
# [19] = tested on: SMC2; details: read-out: apparent Kd; compound concentrations: 100 nM and 1000 nM (sheet 'Samples'), CATDS: 2.55109529885677E-2; n = 1
# [20] = tested on: PSMC3; details: read-out: apparent Kd; compound concentrations: 100 nM and 1000 nM (sheet 'Samples'), CATDS: 3.1956932095177297E-2; n = 1
# 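Throughout, for Kinobeads Data: kinobeads ε competition pulldown from cell lysate, compound preincubated 45 min at 4 °C, bound kinases quantified by LC–MS/MS relative to DMSO control.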
compound,measurement,setting,value
COc1cc(Nc2ncc3c(C)nc(-c4cc5ccccc5[nH]4)n3n2)cc(OC)c1OC [GW869516X],Kinobeads Data,[1],no target
same,Kinobeads Data,[2],no target
same,Kinobeads Data,[3],no target
same,Kinobeads Data,[4],no target
same,Kinobeads Data,[5],no target
FC(F)(F)c1ccc(-c2ncn(CCCN3CCOCC3)c2-c2ccncc2)cc1 [SB-217780],potency estimated from few doses,[6],1630 nM
COc1cc(Nc2nccc(-c3cnn4ncccc34)n2)cc(OC)c1 [GW801372X],potency estimated from few doses,[7],1540 nM
CC(=O)N[C@@H](Cc1ccc(OP(=O)(O)O)cc1)C(=O)N[C@H]1CCC(=O)N2CCC[C@@H](C(=O)NCc3ccc(Cl)cc3)N2C1=O [RO0325308-000],potency estimated from few doses,[8],121 nM
Cl.Cl.NC(CNC(=O)c1cc(Br)c(-c2ccnc3[nH]ccc23)s1)c1ccccc1.NC(CNC(=O)c1cc(Br)c(-c2ccnc3[nH]ccc23)s1)c1ccccc1 (centres unmarked) [GSK1322949A],potency estimated from few doses,[9],1570 nM
same,potency estimated from few doses,[10],2030 nM
same,potency estimated from few doses,[11],1880 nM
CCn1c(-c2cccnc2O)nc2cnccc21 [SB-736715],potency estimated from few doses,[12],1870 nM
COc1ccc(-c2cc3c(N)ncnc3o2)cc1 [GW642138X],potency estimated from few doses,[13],2180 nM
NCC(NC(=O)c1cc(-c2cn[nH]c2)c(-c2ccnc3[nH]ccc23)s1)c1ccccc1.NCC(NC(=O)c1cc(-c2cn[nH]c2)c(-c2ccnc3[nH]ccc23)s1)c1ccccc1.O=C(O)C(F)(F)F.O=C(O)C(F)(F)F (centres unmarked) [GSK1325775A],potency estimated from few doses,[14],907 nM
CCN(CC)Cc1ccc(Nc2nccc(-c3cnn4ncccc34)n2)cc1 [GW780056X],potency estimated from few doses,[15],618 nM
NS(=O)(=O)c1ccc(NC=C2C(=O)Nc3ccc4ncsc4c32)cc1 [GW589933X],potency estimated from few doses,[16],2140 nM
CCC(CC)(CC)n1cnc2c(N)ncnc21 [SKF-97620],potency estimated from few doses,[17],655 nM
same,potency estimated from few doses,[18],1430 nM
same,potency estimated from few doses,[19],1640 nM
Cn1cc(C2=C(c3ccc(OC[C@@H](O)CO)cc3)C(=O)NC2=O)c2ccccc21 [RO3208546-000],potency estimated from few doses,[20],2090 nM
